DRD3 antagonist = D3 dopamine receptor (human) antagonism. actives 2.5% (n = 360,000). max response, negative = inhibition, %. D3R cells, DiscoveRx beta-arrestin luminescence, antagonist mode; active compounds read low. AID 652054. P35462; in the data active means max response below about -50%; inconclusive means no clear call, values can overlap the other calls; further: on the % scale 0 is the no-effect control and ±100 the full control effect
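Cells expressing the human receptor were seeded at 1500 cells/well, incubated overnight at 37 degrees C in 5% CO2, then exposed to library compounds with dopamine controls for 90 minutes at 37 degrees C before luminescent detection.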
D1 potentiator = enhances dopamine response at the human D1 receptor; P21728; HEK293 TREx D1 cells, calcium flux, dopamine EC20 potentiation; potentiation, % at 10 µM; actives 0.036% (n = 360,000); in the data active means potentiation above about 30%; further: 0% is about no effect
Target sequence (P21728 whole entry, looked up): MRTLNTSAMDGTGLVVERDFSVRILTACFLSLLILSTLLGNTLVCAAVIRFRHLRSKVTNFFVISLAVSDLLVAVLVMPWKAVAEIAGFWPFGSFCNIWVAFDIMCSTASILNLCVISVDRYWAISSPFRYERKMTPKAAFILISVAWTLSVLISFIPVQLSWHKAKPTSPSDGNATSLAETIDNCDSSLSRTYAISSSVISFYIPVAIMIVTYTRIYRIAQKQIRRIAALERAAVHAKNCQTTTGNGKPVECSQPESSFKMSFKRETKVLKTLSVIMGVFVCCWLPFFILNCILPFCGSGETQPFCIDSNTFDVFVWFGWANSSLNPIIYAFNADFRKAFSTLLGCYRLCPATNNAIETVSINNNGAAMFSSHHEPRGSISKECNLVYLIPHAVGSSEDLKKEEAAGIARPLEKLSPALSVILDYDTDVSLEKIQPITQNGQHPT
DRD3 agonist = D3 dopamine receptor (human) agonism | actives 0.58% (n = 410,000) | P35462 | max activation, % | AID 652048 | D3R DiscoveRx beta-arrestin cells, luminescence, 90 min; in the data active means max activation above about 30%; further: 0% is about no effect
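Cells at 1500/well, incubated overnight, then treated with pinned compounds (dopamine as control) for 90 min at 37 degrees C. DiscoveRx reagent added for 30 - 60 minutes at room temperature; luminescence read.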
D1 ag = agonists of human D1 dopamine receptor | HEK293 T-REx D1 cells, calcium flux, agonist mode | activation, % at 2 µM | actives 1% (n = 360,000); in the data active means activation above about 30%; further: 0% is about no effect
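Inducible HEK293 T-REx D1 cells, force-coupled to calcium signalling, were plated at 4000 cells/well with tetracycline and held overnight at 30 C. After no-wash calcium dye loading, compound-evoked calcium rise over 180 s flagged agonists.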
D1 antagonist = blocks dopamine activation of the human D1 receptor. P21728. HEK293 TREx D1 cells, calcium flux, dopamine EC80; active compounds read low. activity change, negative = inhibition, % at 10 µM. actives 3.2% (n = 360,000). AID 504652; in the data active means activity change below about -30%; further: on the % scale 0 is the no-effect control and ±100 the full control effect
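Cells carrying a force-coupled, tetracycline-inducible human D1 receptor report calcium flux. Each well gets a 10 s baseline, compound with 180 s monitoring, then an EC80 dopamine stimulus with a second 180 s kinetic read.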
* marks the source's active call; other numbers are inactive results; ? = inconclusive; · = no result given. Shown are actives, neighbours in structure and some others; about 6.1% of the full set was active somewhere.

SMILES	DRD3 antagonist	D1 potentiator	DRD3 agonist	D1 ag	D1 antagonist
CCOc1ccc2nc(N3CCCC(C(=O)Nc4ccc(OC)cc4)C3)sc2c1 (stereo unspecified)	·	-1	9	6	-5
CCOc1ccc(NS(=O)(=O)c2ccc(C(=O)N3CC(C)OC(C)C3)cc2)cc1 (stereo unspecified)	24	-10	0	113*	-59*
CCCCCCCCCCCCCCCC(=O)O[C@@H]1[C@@H](O)[C@@H](O)[C@@H]([C@H](NC(=O)[C@@H]2C[C@@H](CCC)CN2C)[C@H](C)Cl)O[C@@H]1SC	·	·	-25	·	·
COC(CC(=O)NNC(=S)Nc1ccc(Cl)cc1)OC	4	4	-4	3	-30*
Cc1ccc(C(=O)c2oc3ccccc3c2NC(=O)c2nc(S(C)(=O)=O)ncc2Cl)cc1F	·	0	1	-1	7
Cc1cc(C)cc(OCC(=O)NNC(=O)c2ccccn2)c1	-18	-1	-5	2	-38*
CCOc1ccc(-c2cc(NC(=O)Nc3ccccc3Cl)c(C(=O)OC)s2)cc1	·	-1	0	5	-2
N#Cc1cc(N)ccc1Sc1ccc(Cl)cc1	-27	-9	-5	1	-32*
CC(=O)c1ccc(C(=O)Nc2ccc3c(c2)C(=O)NC3=O)cc1	?	-8	-5	0	-35*
COc1ccc(/C=C2\N=C(C)N(c3ccc4ccccc4c3)C2=O)cc1OC	-5	-7	-2	8	-43*
Cc1cccc(N2CCN(C(=O)c3ccc4nc[nH]c4c3)CC2)c1C	7	-7	25	20	-46*
O=C1C(=O)N(C2CCN(S(=O)(=O)c3ccccc3)CC2)CCN1Cc1ccccc1	·	-3	1	3	-4
CCN1CCN(c2cc(N3CCc4ccccc4C3)c(F)cc2[N+](=O)[O-])CC1	-79*	-9	-29	6	-40*
COc1ccc(C(=O)/C=C/c2ccccc2)c(OC)c1	11	2	-2	-4	-11
O=C(COc1ccc(Br)cc1)Nc1ccncc1	19	-7	-2	11	-4
CC1(C)CC(=O)C2=C(C1)O[C@@]1(c3ccsc3)Cc3cc(C#N)ccc3C2O1	·	-1	·	0	-5
CCCN1CCc2c(sc(NC(=O)c3ccc(S(=O)(=O)N(C)c4ccccc4)cc3)c2C(N)=O)C1	13	6	2	133*	-20
O=C(CN1C(=O)C2(SCC(=O)N2c2ccc(F)cc2)c2ccccc21)NCCc1ccccc1 (stereo unspecified)	·	-3	0	2	3
CN1CCN(CCC(=O)N/N=C/c2cc([N+](=O)[O-])ccc2O)CC1	-79*	10	-24	4	-4
O=C(C[n+]1ccc2ccccc2c1)c1ccc2ccc3ccccc3c2c1	-78*	·	-15	·	·
CCCn1c(SCC(=O)Nc2ccc(OC)cc2[N+](=O)[O-])n[nH]c1=O	0	-15	3	0	-46*
CC(=O)c1c(C)cc(C)c(CSc2nc(C)cc(=O)[nH]2)c1C	452	-3	69*	7	-11
COc1ccc(-c2nc3c(C#N)c[nH]n3c2NC2CCCC2)cc1	·	-1	50*	-2	-2
COc1ccccc1CNS(=O)(=O)CCNC1CCCCC1	-73*	·	-25	·	·
O=C(CCC(=O)c1cccs1)NNC(=O)c1ccccc1Cl	-4	-7	8	0	9
SMILES	DRD3 antagonist	D1 potentiator	DRD3 agonist	D1 ag	D1 antagonist
O=C(NCc1ccc(Cl)cc1)c1ccc(CSCc2cccc(Cl)c2)o1	·	-4	6	39*	-16
CN(C(=O)c1nn(C)c2c1COc1ccccc1-2)c1cccc(C(F)(F)F)c1	·	2	3	-1	-2
Cc1ccc2c(COC(=O)CNC(=O)c3ccccc3)cc(=O)oc2c1	21	-5	-3	4	-50*
CCOC(=O)c1sc2ncn(CC(=O)Nc3ccc(OC)c(Cl)c3)c(=O)c2c1C	·	1	-14	2	-22
C[C@H](NC(=O)C1(c2ccccc2)CCN(C(=O)OC(C)(C)C)CC1)C(=O)N[C@@H](C(=O)O)c1ccccc1	-20	-1	0	0	6
CC(C)NCCOCCSc1ccc(Cl)cc1	-84*	2	-9	3	-7
CCOCC(=O)Nc1c(C(=O)OCC)oc2ccccc12	16	-6	0	1	25
Cc1ccccc1CNC(=O)CCSCc1cnn(-c2ccccc2)c1-n1cccc1	·	-1	1	3	3
CN(CC(=O)Nc1ccc(Cl)cc1F)S(=O)(=O)c1ccc2c(c1)n(C)c(=O)c(=O)n2C	·	-4	-2	2	-24
CCCNC(=O)C1(C)CCN(CCOc2ccc(Cl)cc2)C1 (stereo unspecified)	-72*	·	-1	·	·
Cc1cc(C)c(C(=O)NC2CC(C)(C)Cc3c2cnn3-c2cccc(F)c2)[nH]1 (stereo unspecified)	13	-2	9	9	14
CCn1c(=O)sc2cc(NS(=O)(=O)c3ccc(F)c(C)c3)ccc21	·	-2	1	10	-11
COc1ccc(C(CCNCc2ccc(OC(C)C)cc2)c2ccccc2OC)cc1 (stereo unspecified)	15	3	-10	59*	10
COCCCNCCCCOc1c(Cl)cc(C)cc1Br	-77*	-11	-10	7	8
O=C(c1ccccc1)C1CCN(C(=O)c2ccc(Cl)cc2)CC1	0	-7	1	4	-5
COc1ccc(CC(=O)NC(=S)Nc2ccc(S(N)(=O)=O)cc2)cc1	-5	-9	-5	34*	10
